In the supplement of paper PMC11417369:
± gives the standard deviation of the averaged measurements. In all, about 25,000 sequences were measured (“ln(normalized median fluorescence intensity)”: median about 8.6, highest 2% from about 10 on). This is one part of a sample in which the highest values are shown more often than they occur.

Test system: PfAP2-EXP AP2 domain (GST-tagged)
Experiment: gcPBM binding intensity (ln(normalized median fluorescence intensity)); higher = stronger DNA binding
Method in brief: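 GST-fused DNA-binding domains of P. falciparum, expressed in E. coli, were applied at about 25 μg on average for 1 h to an Agilent 4 × 180k array of primer-extended double-stranded 36-bp intergenic genomic probes and negative controls. Binding intensity is the highest Masliner-normalised natural-log median intensity across replicate spots of either probe orientation, measured with Alexa488 anti-GST antibody and a 488 nm scan.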

In order of falling “gcPBM binding intensity (ln)” value:
1. TTCTTAATATTGCATGCACACTATATAATAATTGAA [CACACA_site4720]  10.41 ± 0.057
2. ATTATAAGAAGGGGGGGTACATAAATATAAATGTAT [XGTACX_site5624]  10.4 ± 0.2
3. AAATAAAGAAATATATGTACATATATATATATATAT [XGTACX_site5131]  10.4 ± 0.28
4. TACTTTCAAAAGATCACACATATATATATATATATA [CACACA_site5630]  10.39 ± 0.085
5. AAAAGTCTTCAAATTTGTACATATATATATATATAT [XGTACX_site3404]  10.29 ± 0.092
6. ATTATATATGTATAAATATGCTATATATATATATAT [GTGCAC_negctrl_site430]  10.3 ± 0.17
7. TTCATAATAAAAAGGTGTACATATATATATATATAT [XGTACX_site2829]  10.34 ± 0.085
8. TATATATATATATGTTGTACATATTTAAATGTTTAT [XGTACX_site5437]  10.2 ± 0.2
9. CATTTAAAATTTGTTTGTACATATATATATATATAT [XGTACX_site6729]  10.2 ± 0.26
10. ATATATATATATAAATGTACAGATATATTTTTTATT [XGTACX_site5445]  10.21 ± 0.078
11. CATTATTATTAACATACACACGTGTTATATACCCCC [CACACA_site9365]  10.2 ± 0.41
12. GGTTGTATAAGTTTTTGTACATATATATATATATAT [XGTACX_site7487]  10.2 ± 0.49
13. TATATATATATATATATACACACTTGTGCAGAATAT [CACACA_site2216]  10.2 ± 0.41
14. TAATATTCAATTATACGTACACATATATATATATAT [XGTACX_site4245]  10.2 ± 0.2
15. TTATTCATACAATATCGTACATATATATATATATAT [XGTACX_site1185]  10.2 ± 0.33
16. CCTACAATTCGTAATACACACACATATATATATATA [CACACA_site9251]  10.2 ± 0.16
17. ATATATATATATATATGTACACATAAAAAGAAAGAA [XGTACX_site1603]  10.2 ± 0.21
18. ATATATATATATATATGTACACATATTATAAAAAAA [XGTACX_site8644]  10.2 ± 0.32
19. ACATATATATAAAGGTGTACACATATATATATATAT [XGTACX_site4779]  10.2 ± 0.71
20. TCAAAAATAAAGATCACACATATATATATATATATA [CACACA_site4381]  10.2 ± 0.35
21. TTATTAATATTGCATGCACACTATATAATAATTGAA [CACACA_site8258]  10.11 ± 0.057
22. ACGTATCAAAAAATTTGTACATATATATATATATAT [XGTACX_site1024]  10.1 ± 0.35
23. TATATACATAAAATTTGTACATATATATATATATAT [XGTACX_site3214]  10.1 ± 0.51
24. ACATAATATACTATTGTGCACATATATATATATATA [GTGCAC_site9761]  10.1 ± 0.45
25. AATACAATATAAAGGTGTACATATATATATATATAT [XGTACX_site68]  10.1 ± 0.48
26. CACAATACTTTCATCACACATATATATATATATATA [CACACA_site4677]  10.1 ± 0.28
27. TTTTATTAATATTGCATGCACACTATATAATAATTG [CACACA_site1049]  10.02 ± 0.064
28. ACATTCACAAAATTTTGTACACATATATATATATAT [XGTACX_site3518]  10 ± 0.26
29. TATATATATATATATACACACTTGTGCAGAATATTA [CACACA_site5257]  10 ± 0.55
30. TAAGAAAAATATATATGTACACATATATATATATAT [XGTACX_site8542]  9.97 ± 0.57
31. TAAAAGAAATATACATGTACATAAATATATATATAT [XGTACX_site1276]  9.86 ± 0.2
32. TTTTTTTTTTTTTTTTGTACATATACATATATATAT [XGTACX_site1981]  9.3 ± 0.11
33. TTTTTTTTTTTTTTTTTTTTTTTTTTTTTTTGGGGG [CACACA_negctrl_site1570]  9.13 ± 0.49
34. ATACATATACACATATGTACATATGAAAAGAAAAAT [XGTACX_site6445]  8.94 ± 0.45
35. CATTATTATTAACATACACACGTGTTAAATACACCC [CACACA_site6118]  8.91 ± 0.6
36. ACATTTTTTTCATATCGTACATATTATAATATTTTC [XGTACX_site6524]  8.9 ± 0.39
37. TTTTTTTTTAGAAAAACATGCATGTCCTAAAAATAA [TGCATGCA_site684]  8.89 ± 0.27
38. TATAAGAATAAAAAGGGTACATAAAATAATAATATA [XGTACX_site2355]  8.82 ± 0.38
39. ATTATATATACATATACACACATACGTACATACATA [CACACA_site9194]  8.8 ± 0.4
40. TATTATAATAAAATATGTACACACATACACACATAT [XGTACX_site2360]  8.8 ± 0.33
41. TATGTATATTTTAATTGTACGTGTATGGTTGTAAAT [XGTACX_site8738]  8.79 ± 0.38
42. ACATTATATAAAATATGTACACATAAATAAATAAAT [XGTACX_site5031]  8.73 ± 0.41
43. TAAAATTTTTTTGTTTGTACATATATATATATAATA [XGTACX_site5609]  8.72 ± 0.52
44. TTTTATTTTTTATTTGCACACAATATGTAAAAAAAT [CACACA_site2927]  8.71 ± 0.16
45. AAAAAAAAAAAAAGGTGTACATAAGTAAATTCATAT [XGTACX_site4206]  8.7 ± 0.54
46. TTCATTATTATTAACATACACACGTGTTATATACAC [CACACA_site4112]  8.66 ± 0.41
47. TATTATTGTTGTTCATGTACACACTATAATAAAAGC [XGTACX_site8957]  8.64 ± 0.4
48. TATAAATAGATATATACACACTTGTGCAGAATATTA [CACACA_site7112]  8.63 ± 0.25
49. TACAATTCGTAATACACACACATATATATATATATT [CACACA_site3751]  8.62 ± 0.36
50. ATTCATAAAAAGAGGTGTACATTAATATAATATATA [XGTACX_site8283]  8.62 ± 0.35
51. ATAATATTATTATAATGTACATATTTCGATATAAAT [XGTACX_site8808]  8.61 ± 0.42
52. TATTCGTGCAATAATAGTACACTTATAAATTATTCA [XGTACX_site8993]  8.595 ± 0.064
53. AAAAAAAAAAAGAAGGGTACATATTATATATAATAT [XGTACX_site6204]  8.59 ± 0.48
54. CAAAATTGACATGACGCACACAAGTGTAGATATTTT [CACACA_site1250]  8.57 ± 0.4
55. ATGTGTGTATTTTATAGTACAGTTACAAGCATTTTT [XGTACX_site6351]  8.57 ± 0.35
56. AAAAAAAAAGAAAAATGTACATACATAAATATATAT [XGTACX_site5664]  8.57 ± 0.45
57. TTTTTTTAATTAGTTTGTACATATTGTTATAATATA [XGTACX_site6294]  8.56 ± 0.4
58. ATACATATATAAATACGTACATATATAATTATATAT [XGTACX_site8178]  8.55 ± 0.3
59. CTTCCTTAGGAATGTACACACATATATAATATGTTG [CACACA_site461]  8.53 ± 0.4
60. ATTTTTTTTCTTTTTTTTTTACATTTTTTTCTTTTT [CACACA_negctrl_site1289]  8.51 ± 0.45
61. TAAGTTTTGTTCTTTTGTACATATAAGTATAGATCG [XGTACX_site4735]  8.48 ± 0.33
62. AAAAAAAAAGATCACACACACATAAATATAAACAAA [CACACA_site5285]  8.48 ± 0.26
63. ATATTTTATACTTGCACACAAAATATATTAAAATGG [CACACA_site5139]  8.47 ± 0.4
64. ATCAGATATATATATTGTACATTTATATATAAATCA [XGTACX_site1960]  8.46 ± 0.36
65. AAATGAATTATATAATATATATAAATAAATAAATAA [CACACA_negctrl_site359]  8.46 ± 0.18
66. ATTTAAAACAAAAGTAGTACGTCTAATAAATTCAAC [XGTACX_site4344]  8.45 ± 0.34
67. TATATATAAAGGTGTACACATATATATATATCTGTA [CACACA_site5311]  8.45 ± 0.17
68. TACTTTATATAAAGATCAAAAAATAAATAATTATAA [TGCATGCA_negctrl_site446]  8.45 ± 0.21
69. TACAATTCGTAATACACACACATATAAATAAATATT [CACACA_site7720]  8.44 ± 0.38
70. ATCAAAGATAAATTTACACACATATAAATATAAATA [CACACA_site7409]  8.44 ± 0.56
71. TGTTGTAAATATGTTTGTACATAAATATATTATTTA [XGTACX_site5442]  8.38 ± 0.35
72. TTTCTTATATTATATAAATATATAGATGTTAATGGT [CACACA_negctrl_site706]  8.38 ± 0.47
73. TTATATATTTATAAATGTACATATAATTTTTTTATA [XGTACX_site4696]  8.3 ± 0.32
74. ATTTAAAAAATATATTGTACATATTTTATTATGTTT [XGTACX_site2984]  8.29 ± 0.35
75. AATAAATACACATACACACACGACGCTAGTATATGT [CACACA_site6627]  8.29 ± 0.4
76. TTGTAATTCATTCAAATATAAAATAAATAAATATGA [CACACA_negctrl_site349]  8.28 ± 0.34
77. AAAATGATGTTAATTACACACATCATCTCATAAACA [CACACA_site3017]  8.28 ± 0.4
78. TATACATATTTCTATTGTACATAAACTAAATCTTCA [XGTACX_site28]  8.27 ± 0.49
79. ATATAAATATAAATATATATGTATAAATATAAATAT [CACACA_negctrl_site247]  8.25 ± 0.47
80. ATAATATATATATATAGTACATATATATAATATTCT [XGTACX_site2445]  8.2 ± 0.24
81. TATTAAAATATTTATACACACATAATTTTGATAAAT [CACACA_site4486]  8.19 ± 0.43
82. ATAAAAAATTTAAGTATTTTTTACAAACCTATAAAT [GTGCAC_negctrl_site51]  8.18 ± 0.38
83. TTTTTTTTTTTTTTTTGTACATAAATTTTTATTAGA [XGTACX_site6409]  8.17 ± 0.35
84. TATTTAATTACATGAACACACATTAGATATTTTTAA [CACACA_site7405]  8.14 ± 0.44
85. TAAAAAATATACATTCGTACATATATATTATATATA [XGTACX_site7918]  8.12 ± 0.25
86. TCCTTAAAAATCTAAAAAGAAAAAAACATATATTTT [GTGCAC_negctrl_site123]  8.04 ± 0.45
87. GATTATATTATATATTAAATATAAATATGTATTATA [TGCATGCA_negctrl_site66]  8.04 ± 0.42
88. TTACAACAGAATGGTATTTTTTTATTTTAAAGAAAA [TGCATGCA_negctrl_site230]  8.04 ± 0.38
